Screens (PubChem BioAssay)
D1 PAM: human D1 dopamine receptor positive modulation | P21728 | HEK293 TREx D1 cells, calcium flux, dopamine EC20 potentiation | potentiation, % at 10 µM | 360,000 tested, 0.036% active | AID 504651; in the data active means potentiation above about 30%
Target sequence (P21728 whole entry, looked up): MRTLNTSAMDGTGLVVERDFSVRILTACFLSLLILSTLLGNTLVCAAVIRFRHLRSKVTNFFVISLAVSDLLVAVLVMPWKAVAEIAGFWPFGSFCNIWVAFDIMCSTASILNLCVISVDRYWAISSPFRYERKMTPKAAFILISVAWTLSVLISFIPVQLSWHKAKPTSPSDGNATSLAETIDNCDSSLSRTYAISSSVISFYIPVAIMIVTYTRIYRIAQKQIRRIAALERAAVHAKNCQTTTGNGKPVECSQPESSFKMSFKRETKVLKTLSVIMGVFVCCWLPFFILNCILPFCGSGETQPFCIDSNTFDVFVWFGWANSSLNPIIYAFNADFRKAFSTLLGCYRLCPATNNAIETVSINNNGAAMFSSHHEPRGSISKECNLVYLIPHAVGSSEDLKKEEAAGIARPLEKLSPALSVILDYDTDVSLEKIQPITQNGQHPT
D1 antag: antagonists of human D1 dopamine receptor; activity change, negative = inhibition, % at 10 µM; 360,000 tested, 3.2% active; P21728; HEK293 TREx D1 cells, calcium flux, dopamine EC80; hits give low values; AID 504652; in the data active means activity change below about -30%
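Cells carrying a force-coupled, tetracycline-inducible human D1 receptor report calcium flux. Each well gets a 10 s baseline, compound with 180 s monitoring, then an EC80 dopamine stimulus with a second 180 s kinetic read.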
D1 ag: activates the human D1 dopamine receptor; P21728; HEK293 T-REx D1 cells, calcium flux, agonist mode; activation, % at 2 µM; 360,000 tested, 1% active; in the data active means activation above about 30%
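Tetracycline-induced HEK293 TREx D1 cells, force-coupled to calcium signalling, were dye-loaded with a no-wash calcium kit. Compound was pin-added after a 10 s baseline. Fluorescence was read kinetically at 1 cycle/s for 180 s, with calcium rises flagged as agonism.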
D3 ag: agonists of human D3 dopamine receptor. P35462. D3R DiscoveRx beta-arrestin cells, luminescence, 90 min. max activation, %. 410,000 tested, 0.58% active. AID 652048; in the data active means max activation above about 30%
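Agonist mode: compounds and dopamine controls were applied to plated cells for 90 min at 37 degrees C after an overnight attachment at 1500 cells/well. Luminescent read-out followed 30 - 60 minutes at room temperature with DiscoveRx detection reagent.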
DRD3 antagonist: antagonists of human D3 dopamine receptor. P35462. D3R cells, DiscoveRx beta-arrestin luminescence, antagonist mode; hits give low values. max response, negative = inhibition, %. 360,000 tested, 2.5% active. AID 652054; in the data active means max response below about -50%; inconclusive means no clear call, values can overlap the other calls
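Cells plated overnight at 1500 cells/well, then exposed to library compounds with dopamine controls for 90 minutes at 37 degrees C. DiscoveRx reagent added for 30–60 minutes at room temperature; luminescence read, quantitative HTS format.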
Large screens that a line does not name were inactive. Shown are actives, neighbours in structure and some others; about 6% of the full set was active somewhere.

CCOC(=O)c1sc(NC(=O)c2cc3nc(-c4ccc(Br)cc4)cc(C(F)(F)F)n3n2)c(C(=O)OCC)c1C	none (no result: DRD3 antagonist)
Cc1cc(Cl)cc(Cl)c1OCCOCCN(C)C	none
O=C(NC1CCCCC1)c1cccc(OCc2ccccc2)c1	D1 ag 37.1
Cn1c(-c2ccc(F)cc2)cnc1NCc1ccccc1	none
CCOC(=O)C1CCN(c2ccc(C(N)=O)cc2[N+](=O)[O-])CC1	D1 antag -33
COc1cccc(CNC(=O)c2cccn2-c2nnc(N3CCCC3)s2)c1	none (no result: DRD3 antagonist)
CCOC(=O)c1nc2c(=O)n(C)c(=O)n(C)c2n(C)c1=O	none (no result: D1 PAM, D1 antag, D1 ag)
O=C(COc1ccc(Cl)cc1)NCc1nnc(SCC(=O)NC2CCCCC2)o1	D1 antag -32.5
COCCCn1c(=S)[nH]c2ccc(N3CCOCC3)cc2c1=O	none
Cc1cccn2c(=O)c(/C=C(\C#N)S(=O)(=O)c3ccccc3)c(N3CCC(C(N)=O)CC3)nc12	DRD3 antagonist inconclusive
Fc1ccc(/C=C\c2nccc3c2[nH]c2ccccc23)cc1	none
CS(=O)(=O)/C=C/c1nc(Nc2cc(F)cc(F)c2)c2ncn(CC(F)F)c2n1	none (no result: D3 ag, DRD3 antagonist)
Brc1cccc(OCCCN2CCCCCC2)c1	DRD3 antagonist -74
Cc1c(-c2ccc(OCc3ccccc3)cc2)nc2ccccc2c1C(=O)O	none
O=C(Oc1ccc(Br)cc1C(=S)N1CCOCC1)c1ccc([N+](=O)[O-])cc1[N+](=O)[O-]	DRD3 antagonist inconclusive
Cn1nnnc1SCCCNCc1cccc(OCc2ccccc2Cl)c1	D1 ag 108 (no result: DRD3 antagonist)
O=C(CCN1CCc2ccccc2C1)Nc1ccc2c(c1)OCO2	DRD3 antagonist -67.1
O=C(NC1CCN(Cc2ccccc2)CC1)c1cccc(Br)c1	DRD3 antagonist -84.5
COc1ccc(-c2cc(C)no2)cc1S(=O)(=O)NCCCN1CCN(c2ccccc2)CC1	D1 antag -33, DRD3 antagonist -58
O=C(/C=C/c1cccc(Cl)c1)c1nc2ccccc2[nH]1	DRD3 antagonist -56.5
Cc1ccc(Cn2c(C)c3cnn(CC(=O)N4CCN(c5cc(C)ccc5C)CC4)c(=O)c3c2C)cc1	none (no result: DRD3 antagonist)
COc1ccccc1-c1cc(C(=O)Nc2sc3c(c2C#N)CCC(C)C3)c2ccccc2n1 (stereo not drawn)	DRD3 antagonist -63.0
CCNC(=O)C1CCCN(C(=O)c2ccc(C(=O)OC)cc2)CC1 (stereo not drawn)	none (no result: D1 PAM, D1 antag, D1 ag)
C(=C\c1ccccc1)/CN1CCN(C(c2ccnc3ccccc23)c2nnnn2C2CCCC2)CC1 (stereo not drawn)	none (no result: D1 PAM, D1 antag, D1 ag)
COc1ccc(OC)c(CCNC(=O)CN2C(=O)COc3ccc(S(=O)(=O)N4CCCCCC4)cc32)c1	none (no result: DRD3 antagonist)
COC(=O)[C@H]1[C@H]2C[C@H]3c4[nH]c5ccccc5c4CCN3C[C@H]2CC[C@@H]1O	DRD3 antagonist -132
O=C(CSc1ccccc1)NNC(=O)c1ccncc1	none
O=C(COC(=O)c1ccc(F)cc1F)NC1CC1	none
CCCc1nc2oc3c(NCCCN(C)C)ncnc3c2c2c1CCCC2	none
O=C(Cn1nc(-c2ccccc2)ccc1=O)NCc1ccc2c(c1)OCO2	D1 PAM 33
Cc1ccc(NC(=O)CN(C)C(=O)c2ccc(Cl)nc2)cc1	DRD3 antagonist -83.7
Cc1ccccc1OCCCCn1c(C2CC(=O)N(c3ccccc3Cl)C2)nc2ccccc21 (stereo not drawn)	D1 ag 32 (no result: DRD3 antagonist)
Cc1cccc(C(=O)N2CCc3cc(CNC(=O)COc4ccc(Cl)cc4)ccc32)c1	none (no result: DRD3 antagonist)
O=C(c1cc2cc([N+](=O)[O-])ccc2oc1=O)N1CCN(C2CCCCC2)CC1	none
O=C(Nc1ccc2c(c1)C(=O)OC2)c1ccc(F)cc1F	none
Cc1ccnc(NC(c2ccsc2)c2ccc3ccc(C)nc3c2O)c1 (stereo not drawn)	DRD3 antagonist -98.3
O=C(NCc1ccc2c(c1)OCO2)c1nc(S(=O)(=O)Cc2ccccc2)ncc1Cl	DRD3 antagonist -66
CCc1ccccc1-n1c(SCC(=O)NC)nnc1-c1ccco1	D1 antag -37.3
CC(C)(CC(=O)NCc1ccc(Cl)cc1Cl)CC1=NS(=O)(=O)c2ccccc2N1	D1 antag -51.2 (no result: DRD3 antagonist)
CCCn1c2ccccc2c2cnn(CC(=O)NC3CCCCC3)c(=O)c21	none
COc1ccc(-c2nc(C(=O)NCC3CCCO3)cc3c2[nH]c2ccccc23)cc1 (stereo not drawn)	D3 ag 34.1
Cn1c(/C(C#N)=C(\O)c2cccc(F)c2)nc2ccccc21	DRD3 antagonist -51
S=C(Nc1ccc2nsnc2c1)NC1CCCCC1	D1 ag 46
CCCCNC(=O)c1cc2c(=O)n3cccc(C)c3nc2s1	none
Cc1ccc(-n2c(C)cc3c2CC(C)(C)CC3=O)cc1C	DRD3 antagonist -88
O=C(CCN1CCN(c2ccccc2)CC1)N/N=C/c1ccccc1OC(F)F	DRD3 antagonist -70
O=C(Nc1ccnn1C1CCN(C(=O)CCc2ccc(F)cc2)CC1)C1CCOC1 (stereo not drawn)	none
CSc1ccc(Cl)c(C(=O)OCC(=O)N(C)CCC#N)c1	none
COc1cccc2c1O/C(=N\O)C(C(=O)Nc1cccc(Br)c1)C2 (stereo not drawn)	DRD3 antagonist -53.8
CN1CCN(C2Cc3ccccc3Sc3ccc(Cl)cc32)CC1 (stereo not drawn)	D1 antag -105
COC(=O)c1ccccc1NC(=S)NC(=O)C1CCCCC1	D1 antag -64.5
O=C1NC[C@H](CCCCN2C[C@H](Cc3ccc(O)cc3)N(CCC3CCCCC3)C(=O)C2=O)N(CCc2ccc(O)cc2)C1=O	none (no result: D1 PAM, D1 antag, D1 ag)
OCC1(CCc2ccccc2)CCCN(CCCC(F)(F)F)C1 (stereo not drawn)	DRD3 antagonist inconclusive
CSc1ccc(CNC(=O)C2CCCN(S(=O)(=O)N(C)c3ccc(F)cc3)C2)cc1 (stereo not drawn)	none (no result: DRD3 antagonist)
COc1ccc(CN(C)C(=O)/C=C/[C@H]2O[C@@H](n3cc(C)c(=O)[nH]c3=O)C[C@@H]2O)cc1OC	none (no result: D1 PAM, D1 antag, D1 ag)
CC(=O)Nc1cccc(C(=O)OCC(=O)c2ccc(S(=O)(=O)N3CCCCC3)cc2)c1	D1 antag -37
OCC1(CC2CCCCO2)CCN(Cc2nc3ccccc3[nH]2)CC1 (stereo not drawn)	none
